Out of some 1,400 compounds screened, about 1,100 (79%) were called active.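 The calls were made as follows: active = fitted half-maximal concentration of a falling signal no higher than twice the top valid dose in every test run; inconclusive = runs disagree, or flat partial inhibition, or poor fit; inactive = every run inactive: flat, wrong direction, or potency beyond limit.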 So high a share suggests a set chosen from earlier hits. Only a sample is shown. Measured potencies and affinities stand elsewhere.
Test: HIV-1 AD8 envelope cell-cell fusion blockers – cherry-pick, dose response (AID 652062)
Settings: HeLa-AD8 Env / CEM-CCR5 cell fusion, luciferase; at 35 µM (top of the series) unless noted
With `CO[C@@H]1CN(C)C(=O)c2ccc(NC(C)=O)cc2OC[C@@H](C)N(Cc2cncnc2)C[C@@H]1C` the activity change, negative = inhibition was 15.1%.
`CO[C@H]1CN(C)C(=O)c2cc(NC(C)=O)ccc2OC[C@@H](C)N(Cc2nccs2)C[C@H]1C` showed an activity change, negative = inhibition of 20%.
With `COc1ccccc1C(=O)Nc1ccc2c(c1)OC[C@H](C)N(C(C)=O)C[C@H](C)[C@H](OC)CN(C)C2=O` the activity change, negative = inhibition was -17.7%.
`CCCC(=O)Nc1ccc2c(c1)C(=O)N(C)C[C@@H](OC)[C@@H](C)CN(Cc1nccs1)[C@@H](C)CO2` showed an activity change, negative = inhibition of 33.3%.
For `CO[C@@H]1CN(C)C(=O)c2cc(NS(=O)(=O)c3ccc(C)cc3)ccc2OC[C@H](C)N(C(=O)NC(C)C)C[C@@H]1C`, the activity change, negative = inhibition was -8.46%.
Work on `COc1ccccc1S(=O)(=O)Nc1ccc2c(c1)C(=O)N(C)C[C@@H](OC)[C@@H](C)CN[C@@H](C)CO2` yielded an activity change, negative = inhibition of -2.95%.
With `CCOC(=O)CN1CCCc2nc(C)c(C)cc21` the activity change, negative = inhibition was -11.4%.
Work on `Cc1ccc(Cn2nnnc2CN2CCC(c3nc4ccc(Cl)cc4[nH]3)CC2)cc1` yielded an activity change, negative = inhibition of 44.3%.
Work on `CC(=O)c1ccc([C@H]2C[C@@]34CN(C(=O)OC(C)(C)C)S(=O)(=O)[C@H]3C[C@H]2O4)cc1` yielded an activity change, negative = inhibition of -3.29%.
`COc1ccc(C)cc1NC(=O)CCNS(=O)(=O)c1ccc2c(c1)CC(C)N2C(C)=O` (stereo unspecified) gave an activity change, negative = inhibition of -17.8%.
`CNC[C@@H]1Oc2ccc(NS(C)(=O)=O)cc2CC(=O)N([C@H](C)CO)C[C@H]1C` gave an activity change, negative = inhibition of 18.9%.
With `O=C(Nc1ccc(Cl)cn1)C1CCCN1S(=O)(=O)c1cccc2ccccc12` (stereo unspecified) the activity change, negative = inhibition was -67.5%.
In the case of `CCCN1[C@H](C(=O)N[C@@H](C)c2ccccc2)[C@@H](CO)[C@@H]2Cn3c(ccc(-c4cccc(F)c4)c3=O)[C@@H]21`, the activity change, negative = inhibition is reported as 99.2%.
In the case of `Cc1nc2ccccc2c2oc(C(=O)NCc3ccc4c(c3)OCO4)cc12`, the activity change, negative = inhibition is reported as -50%.
`CCc1ccc(-c2nc(CN3CCC(C(=O)NCCc4ccc(OC)c(OC)c4)CC3)c(C)o2)cc1` gave an activity change, negative = inhibition of -25.1%.
`O=C(Cc1ccccc1)N[C@@H]1C=C[C@H](CC(=O)N2CCCCC2)O[C@@H]1CO` showed an activity change, negative = inhibition of -10.8%.
Compound `Cc1ccc(S(=O)(=O)N[C@@H]2CC[C@H](CCNC(=O)c3ccccc3F)O[C@H]2CO)cc1` has an activity change, negative = inhibition of 23.6%.
`COc1ccc(S(=O)(=O)N[C@H]2C=C[C@H](CC(=O)N3CCN(c4ccccc4)CC3)O[C@@H]2CO)cc1` showed an activity change, negative = inhibition of -26.4%.
With `CC(C)CN(C(=O)c1ccc(S(=O)(=O)N2CCCCC2)cc1)C1CCS(=O)(=O)C1` (stereo unspecified) the activity change, negative = inhibition was -25.2%.
For `COCc1[nH]nc2c1C(c1ccc(F)cc1)N(Cc1ccccc1)C2=O` (stereo unspecified), the activity change, negative = inhibition was 11.7%.
Work on `O=C(Nc1ccc(F)cc1)Nc1ccc2c(c1)[C@H]1C[C@@H](CC(=O)N3CCCCC3)O[C@H](CO)[C@H]1O2` yielded an activity change, negative = inhibition of 57.6%.
`CS(=O)(=O)N(Cc1ccc(Cl)cc1)c1ccc(C(=O)NCCC2=CCCCC2)cc1` showed an activity change, negative = inhibition of -7.87%.
Compound `CC(=O)OC1c2ccccc2C(=O)N1c1ccccc1C` (stereo unspecified) has an activity change, negative = inhibition of -15.7%.
Compound `Cc1ccc(C2CC(=O)c3cnc(N4CCc5ccccc5C4)nc3C2)cc1` (stereo unspecified) has an activity change, negative = inhibition of 0.787%.
With `Cc1nn(C)cc1NC(=O)C[C@H]1CC[C@@H]2[C@@H](COc3ccc(NC(=O)C4CCC4)cc3C(=O)N2C)O1` the activity change, negative = inhibition was -24.8%.
Work on `COCC(=O)Nc1ccc2c(c1)C(=O)N(C)[C@H]1CC[C@H](CC(=O)NC3CCCC3)O[C@H]1CO2` yielded an activity change, negative = inhibition of 17%.
`CN1C(=O)c2cc(NC(=O)NC3CCCC3)ccc2OC[C@@H]2O[C@H](CC(=O)NC3CCC3)CC[C@@H]21` showed an activity change, negative = inhibition of -5.79%.
Work on `CCNC(=O)C[C@H]1CC[C@@H]2[C@@H](COc3ccc(NC(=O)Cc4cccs4)cc3C(=O)N2C)O1` yielded an activity change, negative = inhibition of 66.7%.
For `CCNC(=O)Nc1ccc2c(c1)C(=O)N(C)[C@@H]1CC[C@@H](CC(=O)NCC3CCCCC3)O[C@@H]1CO2`, the activity change, negative = inhibition was -14.5%.
`COc1ccc(NC(=O)C(=O)NCC2CCCN2S(=O)(=O)c2cccs2)cc1` (stereo unspecified) gave an activity change, negative = inhibition of 23.4%.
`COc1ccc(OC)c(NC(=O)COc2ccc3c(c2)CCC3)c1` gave an activity change, negative = inhibition of 43.3%.
Compound `COc1ccccc1CCNCc1ccc(OC)c(OCc2ccccc2)c1` has an activity change, negative = inhibition of 45.9% [at 16 µM].
For `O=C(NCCCc1nc2ccccc2[nH]1)c1ccco1`, the activity change, negative = inhibition was -25.6%.
With `C[C@H](O)[C@@H]1C(=O)N2CCc3c([nH]c4cccc(-c5ccccc5)c34)[C@@H]2C[C@@H]1N(C)C(=O)OCc1ccccc1` the activity change, negative = inhibition was -17.1%.
For `C=C(C)CN(CC)c1nc(N)c2c(N)nc3c(c2c1C#N)CC(=O)N3C12CC3CC(CC(C3)C1)C2`, the activity change, negative = inhibition was 27.3%.
`COC(=O)[C@@]1(Cc2ccc(F)cc2)[C@H]2c3cc(C(=O)N(C)C)n(CCO)c3C[C@H]2CN1C(=O)c1ccccc1` showed an activity change, negative = inhibition of 39.7%.

— PubChem BioAssay AID652062 (Broad Institute, 2013)
